Records with an inconclusive call do not appear. Active and inactive are the calls of the source. Unless noted, the call rests on the fitted dose curve.
Assays:
[1] = qHTS assay for small molecule agonists of retinoid X receptor alpha signaling (AID 588544); settings: HEK293T RXRa-UAS-bla, beta-lactamase reporter, 18 h; 530 nm emission;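 on activation: 0% = DMSO basal wells and 100% = reference agonist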
[2] = target: Retinoic acid receptor RXR-alpha (Homo sapiens) (UniProt P19793); assay: as above; settings: HEK293T RXRa-UAS-bla, beta-lactamase reporter, 18 h; series mostly up to 76.7 µM
[3] = target: Thyroid hormone receptor beta (Homo sapiens) (UniProt P10828); assay: qHTS assay for small molecule agonists of thyroid hormone receptor beta signaling (AID 588545); settings: TR-UAS-bla GripTite HEK 293, beta-lactamase ratio, agonist mode, 18 h, percent of T3 response, DMSO as zero; series mostly up to 76.7 µM
How it was run: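 In this cell-based screen, titrated compounds act on HEK 293 cells held in medium with 2% charcoal/dextran FBS, NEAA and pyruvate for 18 hrs at 37 C. Responses are expressed relative to T3 (10 nM) as 100% and basal DMSO as 0%.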

[4] = qHTS assay for small molecule antagonists of retinoid X receptor alpha signaling (AID 588546; active means well fitted inhibition curve with a large enough effect in the signal ratio, with a control signal flat, not every such curve was filed as active; the % refers to the signal ratio;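 further: cells stimulated with 9-cis-retinoic acid as agonist; on the % scale 0 is the no-effect control and ±100 the full control effect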); settings: HEK293T RXRa-UAS-bla, beta-lactamase ratio, antagonist mode; measured here: W530 green channel, cytotoxicity proxy
How it was run: (§1)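 Beta-lactamase reporter inhibition, read as CCF4 fluorescence ratio (ex 405, em 460/530 nm) after 2 h at RT. HEK293T UAS-bla cells, 2500/well, were stimulated with 9-cis-RA at 500 or 100 nM final alongside test compound for 18 h at 37 C.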

[5] = target: Retinoic acid receptor RXR-alpha (Homo sapiens) (UniProt P19793); assay: as above; settings: HEK293T RXRa-UAS-bla, beta-lactamase ratio, antagonist mode
How it was run: as §1

[6] = target: Voltage-gated inwardly rectifying potassium channel KCNH2 (Homo sapiens) (UniProt Q12809); assay: qHTS Assay for Small Molecule Inhibitors of the Human hERG Channel Activity (AID 588834; active means well fitted inhibition curve with a large enough effect;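 further: lower thallium flux fluorescence means stronger hERG block; nearly all actives have a fitted effect of over 50% in size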; further: potency means the concentration at half of the fitted maximal effect); settings: U2OS BacMam hERG, FluxOR thallium flux fluorescence; series mostly up to 92.2 µM
How it was run: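 Concentration-response qHTS measuring drop in thallium-sensitive dye signal. U2OS cells carrying BacMam hERG; compound exposure ~10 min, then stimulation buffer and 2 min read at 1 sec intervals.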

[7] = qHTS assay for small molecule activators of the nuclear factor-kappa B (NF-kB) signaling pathway (AID 651749; active means well fitted activation curve with a large enough effect in the signal ratio; the % refers to the signal ratio; further: % of control where 0% means no effect); settings: NF-kB-bla ME-180 cells, beta-lactamase FRET ratio, 16 h; stronger effect = higher value
How it was run: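 NF-kB-bla ME-180 cells carrying a beta-lactamase reporter under an NF-kB response element, 2,000 cells/well, exposed to compound for 16 hr at 37C; FRET-based beta-lactamase fluorescence read-out of pathway activation.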

[8] = target: Thyroid hormone receptor beta (Homo sapiens) (UniProt P10828); assay: qHTS assay for small molecule antagonists of thyroid hormone receptor beta signaling (AID 588547; active means well fitted inhibition curve with a large enough effect in the signal ratio, with a control signal flat, not every such curve was filed as active; the % refers to the signal ratio;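 further: cells stimulated with 0.4 nM T3 agonist during compound exposure; on the % scale 0 is the no-effect control and ±100 the full control effect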); settings: TR-UAS-bla HEK293, beta-lactamase ratio, antagonist mode, 18 h
How it was run: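 TR-UAS-bla GripTite HEK293 cells in 2% charcoal/dextran FBS medium; compounds 0.59 nM to 92 uM with T3 at 0.4nM final, 18 h at 37 C. Beta-lactamase read by CCF4 fluorescence (460/530 nm); Hill fits gave IC50 and efficacy.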

[9] = qHTS assay for small molecule agonists of the antioxidant response element (ARE) signaling pathway (AID 651741; active means well fitted activation curve with a large enough effect in the signal ratio; the % refers to the signal ratio; further: % of control where 0% means no effect); settings: HepG2 ARE-bla reporter, beta-lactamase FRET ratio, 16 h; series mostly up to 96 µM
How it was run: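 CellSensor ARE-bla HepG2 cells (2,000/well) carrying ARE-driven beta-lactamase, exposed 16 h at 37 C. LiveBLAzer B/G FRET substrate added for 2 h at room temperature; fluorescence intensity read.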

[10] = qHTS assay for small molecule activators of the p53 signaling pathway (AID 651743; active means well fitted activation curve with a large enough effect in the signal ratio, not every such curve was filed as active; the % refers to the signal ratio; further: % of control where 0% means no effect); settings: HCT-116 p53RE-bla, beta-lactamase FRET ratio, 16 h; stronger effect = higher value
How it was run: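 p53RE-bla HCT-116 cells carrying a beta-lactamase reporter under p53 response elements were exposed to compounds for 16 hours at 37 C. Reporter activity read as fluorescence after 2 hours at room temperature with LiveBLAzer B/G FRET substrate.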

Sequence of Retinoic acid receptor RXR-alpha (Homo sapiens) (P19793 whole entry, looked up): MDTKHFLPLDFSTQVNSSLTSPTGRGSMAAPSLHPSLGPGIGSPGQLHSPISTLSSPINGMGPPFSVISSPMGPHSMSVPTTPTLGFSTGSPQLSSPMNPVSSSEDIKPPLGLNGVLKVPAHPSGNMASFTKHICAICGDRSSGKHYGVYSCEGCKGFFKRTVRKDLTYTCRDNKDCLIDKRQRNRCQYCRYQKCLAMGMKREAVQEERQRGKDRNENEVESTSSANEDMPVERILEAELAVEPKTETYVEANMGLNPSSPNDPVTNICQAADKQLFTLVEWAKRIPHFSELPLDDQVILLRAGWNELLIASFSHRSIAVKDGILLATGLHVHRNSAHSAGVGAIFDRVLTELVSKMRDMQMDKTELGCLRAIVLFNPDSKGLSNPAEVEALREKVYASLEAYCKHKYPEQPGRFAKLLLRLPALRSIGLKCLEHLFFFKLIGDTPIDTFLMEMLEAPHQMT
Sequence of Voltage-gated inwardly rectifying potassium channel KCNH2 (Homo sapiens) (Q12809 whole entry, looked up): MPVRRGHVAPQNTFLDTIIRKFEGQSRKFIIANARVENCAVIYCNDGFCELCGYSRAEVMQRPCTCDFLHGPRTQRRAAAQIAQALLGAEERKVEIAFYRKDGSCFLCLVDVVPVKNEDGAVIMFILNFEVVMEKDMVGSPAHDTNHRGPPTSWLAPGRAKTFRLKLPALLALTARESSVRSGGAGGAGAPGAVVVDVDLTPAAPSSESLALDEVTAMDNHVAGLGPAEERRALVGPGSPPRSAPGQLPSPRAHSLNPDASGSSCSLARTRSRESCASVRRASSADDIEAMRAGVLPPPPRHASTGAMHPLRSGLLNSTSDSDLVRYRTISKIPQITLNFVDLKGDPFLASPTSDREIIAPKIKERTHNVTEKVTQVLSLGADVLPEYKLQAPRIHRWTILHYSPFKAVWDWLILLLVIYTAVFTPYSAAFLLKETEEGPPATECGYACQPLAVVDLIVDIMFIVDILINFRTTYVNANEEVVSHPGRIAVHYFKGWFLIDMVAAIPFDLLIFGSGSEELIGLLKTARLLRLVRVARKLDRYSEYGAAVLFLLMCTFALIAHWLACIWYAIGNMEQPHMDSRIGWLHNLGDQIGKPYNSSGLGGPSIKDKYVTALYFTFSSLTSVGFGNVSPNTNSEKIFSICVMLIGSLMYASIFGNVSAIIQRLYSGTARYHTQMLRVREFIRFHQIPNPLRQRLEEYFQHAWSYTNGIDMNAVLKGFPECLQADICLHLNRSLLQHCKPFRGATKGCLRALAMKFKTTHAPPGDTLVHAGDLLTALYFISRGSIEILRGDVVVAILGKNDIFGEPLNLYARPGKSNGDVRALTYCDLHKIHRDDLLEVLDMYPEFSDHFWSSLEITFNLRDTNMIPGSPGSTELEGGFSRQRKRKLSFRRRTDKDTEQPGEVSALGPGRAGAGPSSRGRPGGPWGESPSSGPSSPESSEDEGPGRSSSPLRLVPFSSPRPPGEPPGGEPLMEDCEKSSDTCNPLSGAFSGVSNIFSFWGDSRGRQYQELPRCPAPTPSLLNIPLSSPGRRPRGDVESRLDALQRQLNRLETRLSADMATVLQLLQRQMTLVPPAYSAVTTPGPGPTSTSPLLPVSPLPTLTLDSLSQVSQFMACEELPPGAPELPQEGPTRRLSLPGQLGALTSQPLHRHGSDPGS
Sequence of Thyroid hormone receptor beta (Homo sapiens) (P10828 whole entry, looked up): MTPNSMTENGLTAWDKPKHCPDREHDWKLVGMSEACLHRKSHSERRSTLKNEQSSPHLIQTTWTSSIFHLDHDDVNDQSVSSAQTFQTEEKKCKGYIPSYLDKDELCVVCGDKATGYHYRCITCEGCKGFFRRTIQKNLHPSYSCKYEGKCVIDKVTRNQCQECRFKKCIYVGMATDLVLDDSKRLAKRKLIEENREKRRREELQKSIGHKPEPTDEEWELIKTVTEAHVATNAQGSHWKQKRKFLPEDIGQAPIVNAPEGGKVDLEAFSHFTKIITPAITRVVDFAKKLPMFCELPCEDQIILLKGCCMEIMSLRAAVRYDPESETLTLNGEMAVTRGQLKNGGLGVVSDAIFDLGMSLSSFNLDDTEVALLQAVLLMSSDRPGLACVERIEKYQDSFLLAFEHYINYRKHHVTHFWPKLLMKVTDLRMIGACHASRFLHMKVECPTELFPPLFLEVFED

Compound	max response [1] [%]	outcome [2]	outcome [3]	max response [4] [%]	max response [5]	Potency [6]	activation [7]	activity change % (negative = inhibition) [8]	Potency [9]	activation [10]
CCCCC=O	-7.77	inactive	inactive	-1.56	-1.19% (inactive)	inactive	0.166% (inactive)			
CCCCCCCCCCCCOCC1CO1 (centres undefined)	6.34	inactive	inactive			inactive	-0.615% (inactive)			
CCCCCCCCC	-5.14	inactive		-11.2	0.715% (inactive)	inactive	0.37% (inactive)	13.2% (inactive)	inactive	-1.85% (inactive)
CC/C(C)=N/O	-14.2	inactive	inactive			inactive		13.4% (inactive)		-0.712% (inactive)
CC(=O)C1(C)CC2=C(CCCC2(C)C)CC1C (centres undefined)	-9.8	inactive		-2.18	25.5% (inactive)	15.8 µM (active)		-1.03% (inactive)		-2.14% (inactive)
Cc1ccc(N(C)C)cc1	5.65	inactive		-1.89	25.4% (inactive)	inactive	-0.0617% (inactive)	13.9% (inactive)	inactive	-2.63% (inactive)
Cc1cccc(C(=O)O)c1[N+](=O)[O-]	-4.96	inactive	inactive			inactive	-0.935% (inactive)	-11.8% (inactive)		1.31% (inactive)
CCC(=O)/C=C/C1C(C)=CCCC1(C)C (centres undefined)	-9.1	inactive	inactive	-4	2.33% (inactive)					-2.61% (inactive)
Cc1ccccc1C(=O)O	-19.5	inactive		-2.02	37.3% (inactive)	inactive	-1.6% (inactive)	-4.62% (inactive)	inactive	
CCCOCC(C)O (centres undefined)	-2.42	inactive		-6.13	0.524% (inactive)	inactive		0.569% (inactive)		
C=C(C)OC(C)=O	12.6	inactive		12.2	-11.4% (inactive)	inactive	-0.753% (inactive)	24.9% (inactive)	inactive	-0.827% (inactive)
c1ccc2[nH]cnc2c1	-10.3	inactive	inactive			inactive	1.42% (inactive)	2.62% (inactive)		0.533% (inactive)
CC(C)=C1CCC(C)CC1=O (centres undefined)	-4.57	inactive		3.58	6.87% (inactive)	inactive	-0.315% (inactive)	-6.39% (inactive)	inactive	-1.57% (inactive)
Cc1ccc(C)cc1	4.64	inactive		-6.14	34.4% (inactive)	inactive		2.43% (inactive)	inactive	-3.21% (inactive)
O=C(O)c1cc(Cl)cc(Cl)c1	-6.8	inactive		-0.682	11.3% (inactive)	inactive		6.89% (inactive)		1.56% (inactive)
OC/C(Br)=C(\Br)CO	-4.05	inactive	inactive	-2.68	-0.311% (inactive)	inactive	0.22% (inactive)			
CC(=O)c1ccccc1[N+](=O)[O-]	-16.2	inactive		5.46	5.8% (inactive)	inactive		19.8% (inactive)		
CC(C)C(C)C	-13.5	inactive		-13.7	-1.83% (inactive)	inactive		-4.52% (inactive)		
CCOCCO	9.04	inactive		1.51	7.78% (inactive)	inactive	-1.02% (inactive)	-11.8% (inactive)	inactive	-2.61% (inactive)
COc1cccc(N)c1	15.1	inactive	inactive			inactive				-3.72% (inactive)
CCNc1ccccc1	-5.14	inactive	inactive			inactive		-13.9% (inactive)		-2.34% (inactive)
Cc1ccc(C)c([N+](=O)[O-])c1	-15.2	inactive	inactive			inactive	0.199% (inactive)			
CCC(C)(C)C	7.52	inactive		-12.5	11.7% (inactive)	inactive		-4.13% (inactive)	inactive	-0.874% (inactive)
CCOC(=O)C(C)C(C)=O (centres undefined)	-14.3	inactive	inactive			inactive		2.26% (inactive)		6.52% (inactive)
O=[N+]([O-])c1ccc2nc[nH]c2c1	-26.8	inactive	inactive			inactive	0.954% (inactive)		inactive	

Source: PubChem BioAssay (NCATS)
